Experiment [1] is described as follows: AP1 Signaling Pathway (AID 357).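 Note: ME-180 reporter cells stimulated with EGF at its EC50 level; % is set by controls: 0 for no effect and ±100 for the full control effect.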 The note with it: ME-180 AP-1-bla reporter, EGF-induced, beta-lactamase ratio, 5 h. Summed up:
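First, ME-180 AP-1-bla cells were cultured overnight at 37 °C in low-serum Opti-MEM. Next, titrated compounds with EC50 EGF were incubated 5 hours. Finally, CCF4 was added for 2.5 hours and the 460/530 nm ratio recorded.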

Experiment [2] deals with Cytochrome P450 1A2 (Homo sapiens) (UniProt P05177). The experiment in a line: p450-cyp1a2 (AID 410; calls by dose curve; note: potency is the fitted concentration of half-maximal effect;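 for activity change, negative = inhibition: -100% = full effect of reference inhibitor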). The note with it: recombinant CYP1A2, luciferin-ME demethylation, luminescence; series mostly up to 25.6 µM. The essentials: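 O-Demethylation of luciferin 6' methyl ether by human CYP1A2 is monitored as luciferase luminescence. Substrate sits at Km (100uM); enzyme is 20nM. Values are scaled to 57 uM furafylline as maximal inhibition.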

The nature of experiment [3]: NFAT Signaling Pathway (AID 444).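 Note: carbachol stimulus at about its EC50 of 1 µM final; % is set by controls: 0 for no effect and ±100 for the full control effect.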 The note with it: Jurkat NFAT-bla M1, carbachol, beta-lactamase ratio, 5 h. Summed up: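 Read-out: CCF4 FRET ratio (460 nm/530 nm) after 1 h RT dye loading, used for %activity and AC50 from titration series. Cells: Jurkat NFAT-β-lactamase/M1 line, treated with compound plus 1 uM carbachol for 5 h, 37 °C.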
Experiment [4] in a line: Stat Signaling Pathway (AID 446).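 Note: ME-180 cervical cancer cells given 40 pM IL-6 alongside compound; SIE-controlled beta-lactamase reporter measured as 460/530 nm FRET emission ratio; % is set by controls: 0 for no effect and ±100 for the full control effect.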 The note with it: ME-180 (cervical carcinoma) SIE beta-lactamase reporter, IL-6 stimulated, 5 h. Summed up: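 Overnight-plated ME-180 cells bearing a STAT Inducible Element beta-lactamase reporter; 5 h co-exposure to compound and 40 pM IL-6; values normalized to 300 pM IL-6 and 125 nM JAK inhibitor controls.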
The target in experiment [5] is Glucocorticoid receptor (Homo sapiens) (UniProt P04150). The experiment in a line: GR-GFP Redistribution (AID 450;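 active = compounds whose dose series gives a full or clear partial fitted curve of increased nuclear translocation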; note: potency is the fitted concentration of half-maximal effect). The note with it: U2OS GR-GFP nuclear translocation, laser cytometry, 2 h.
For experiment [6] the target is unchanged. Briefly: GR-EFC Redistribution (AID 451; calls by dose curve; note: potency is the fitted concentration of half-maximal effect). The note with it: CHO-K1 GR-EFC translocation, beta-gal luminescence, 2 h. The essentials: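 Translocation of GR-ED fusion to nuclear EA restores b-gal, read by luminescence after 1 h room-temperature detection. Engineered CHO-K1 biosensor cells, 1,000/well, exposed 2 h at 37 C to titrations up to 46 uM final.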

Experiment [7] has as its target Mitogen-activated protein kinase 10 (Mus musculus) (UniProt Q61831). Briefly: JNK3 AlphaScreen Assay (AID 530).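 Note: kinase came from lysate of stimulated human HepG2 cells; signal reports phosphorylation of biotinylated GST-cJun 1-79 at Ser73 with 10 µM ATP; % is set by controls: 0 for no effect and ±100 for the full control effect.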 The note with it: JNK3 lysate, c-Jun phosphorylation; series mostly up to 25.6 µM. The essentials: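 qHTS titrations with 15 min compound pre-incubation before adding ATP (10 uM final). Read-out: AlphaScreen of Ser73-phosphorylated biotin-GST-cJun using HepG2 lysate JNK3 activated by IL-1β and TNFα.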
(Alpha assays give light when donor and acceptor beads are brought close together.)

The target in experiment [8] is Lysosomal acid glucosylceramidase (Homo sapiens) (UniProt P04062). The experiment in a line: Glucocerebrosidase-p2 (AID 348; in the data active = potency below about 10 µM; note: potency is the fitted concentration of half-maximal effect). The note with it: purified GBA, blue fluorogenic substrate, 40 min. Summed up:
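Normal human glucocerebrosidase (0.2 nM) with blue fluorogenic substrate (80 uM final) in citrate/phosphate pH 5.9 with 10mM sodium taurocholate, 0.01% tween-20; 40 min RT, NaOH/glycine stop; fluorescence Ex 365/Em 440; AC50 from a titration from 0.6 nM upwards.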

A short description of experiment [9]: Cell Viability - Jurkat (AID 426;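 active = dose-dependent loss of cell ATP signal giving a full or clear fitted curve, ranked by lower potency value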; note: potency is the fitted concentration of half-maximal effect). The note with it: qHTS. Summed up:
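Cells of the human T-cell leukemia line Jurkat (E6-1) are seeded at 5000 per well, treated with compound across a concentration range for 40 hours at 37 °C, then lysed with CellTiter-Glo; luminescence reports ATP.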

Experiment [10] is described as follows: Cell Viability - N2a (AID 540; active = well fitted curve in the direction sought with a large enough effect; an effect the other way counts as inactive or inconclusive; note: nearly all actives have a fitted effect of over 45% in size; note: potency is the fitted concentration of half-maximal effect;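 for activity change, negative = cytotoxicity: plate controls were DMSO alone for no effect and tamoxifen control for full effect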). The note with it: N2a mouse neuroblastoma cell viability; activity change, negative = cytotoxicity: at 92.2 µM (top of the series). Summed up:
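Cytotoxicity was scored as loss of cellular ATP in N2a cells, a mouse neuroblastoma line. Compounds are applied in a qHTS concentration series for 40 hr at 37 °C.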

A short description of experiment [11]: Cell Viability - NIH 3T3 (AID 541; active = well fitted curve in the direction sought with a large enough effect; an effect the other way counts as inactive or inconclusive;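 note: plate controls were DMSO alone for no effect and tamoxifen positive control for full effect; nearly all actives have a fitted effect of over 25% in size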). The note with it: NIH 3T3 cell viability, qHTS; activity change, negative = cytotoxicity: at 92.2 µM (top of the series). Summed up: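 Cells seeded at 1000/well, rested 5 hr at 37 °C, then dosed and incubated 40 hr at 37 °C. CellTiter-Glo added, 20 min room temperature, luminescence read. AC50 by Hill fit.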
Experiment [12] can be described thus: Cell Viability - Renal Proximal Tubule (AID 545; active = well fitted curve in the direction sought with a large enough effect; an effect the other way counts as inactive or inconclusive;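 note: 0% = DMSO only and -100% = 100 µM tamoxifen; nearly all actives have a fitted effect of over 40% in size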). The note with it: renal proximal tubule cells viability, primary cells of rat origin; activity change, negative = cytotoxicity: at 91.7 µM (top of the series). The essentials: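 Rat renal proximal tubule primary cells, 1000/well, exposed to compounds for 40 hr at 37 °C in complete medium; cellular ATP read by CellTiter-Glo luminescence. AC50 from concentration-response fitted with standard Hill equation.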

The nature of experiment [13]: Cell Viability - Hek293 (AID 427;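 active = compounds whose dose-response curve shows a full or clear partial loss of cell viability, called from curve shape rather than a numeric limit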;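 note: potency is the fitted concentration of half-maximal effect; cells exposed to compound for 40 hours at 37 °C before reading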). The note with it: qHTS. Summed up:
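AC50 values derive from Hill-modelled concentration-response of ATP-based luminescence, normalized between DMSO-only and 100 uM tamoxifen controls. Cells were exposed in complete culture medium for 40 hr at 37 °C before detection.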
A general note: qHTS replaces the single test concentration by a dilution series.

Experiment [14] can be described thus: Cell Viability - MRC5 (AID 434; calls by dose curve;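 note: potency is the fitted concentration of half-maximal effect; potency reflects cytotoxicity seen as loss of intracellular ATP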). The note with it: MRC5 lung fibroblast viability, qHTS. The essentials:
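AC50 values come from Hill-equation fits of intracellular ATP loss, measured by CellTiter-Glo luminescence. Normal lung fibroblasts (MRC5) had 40 hr compound treatment at 37 C, normalized between DMSO and 100 uM tamoxifen.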

Experiment [15] can be described thus: Cell Viability - SK-N-SH (AID 435; calls by dose curve;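 note: potency is the fitted concentration of half-maximal effect; compound exposure lasted 40 h at 37 °C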). The note with it: SK-N-SH neuroblastoma cell viability qHTS. Summed up:
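SK-N-SH neuroblastoma cells (1500/well) treated 40 h at 37 °C in complete medium; viability read as cellular ATP by CellTiter-Glo luminescence. Normalized to DMSO and 100 uM tamoxifen; AC50 from Hill fits of qHTS concentration-response.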

Experiment [16] in a line: Cell Viability - BJ (AID 421; calls by dose curve;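 note: potency is the fitted concentration of half-maximal effect; cells exposed to compound for 40 hours at 37 °C before readout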). The note with it: BJ fibroblast viability, qHTS. The essentials: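 Quantitative HTS: ATP depletion in BJ cells after 40 hr compound exposure in complete culture medium, detected with CellTiter-Glo; AC50 from standard Hill fits.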
A short description of experiment [17]: Cell Viability - HepG2 (AID 433; calls by dose curve;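 note: potency is the fitted concentration of half-maximal effect; potency for ATP loss meaning cytotoxicity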). The note with it: qHTS. The essentials: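 HepG2 cells, 1500 per well, treated 40 hr at 37 °C in complete medium; viability from intracellular ATP by CellTiter-Glo luminescence. Normalized to DMSO and 100 uM tamoxifen; AC50 from Hill fit of qHTS concentration-response.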
Experiment [18] in a line: Cell Viability - HUV-EC-C (AID 542; active = well fitted curve in the direction sought with a large enough effect; an effect the other way counts as inactive or inconclusive; note: % is set by controls: 0 for no effect and ±100 for the full control effect; nearly all actives have a fitted effect of over 35% in size). The note with it: HUV-EC-C endothelial cell viability, qHTS; series mostly up to 92.2 µM. Summed up: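 Cells were seeded at 1000 per well and incubated 5 hr at 37 °C before compound addition. After 40 hr at 37 °C, CellTiter-Glo reagent was added for 20 min and luminescence read. AC50 values came from Hill-equation modelling.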
The nature of experiment [19]: Cell Viability - H-4-II-E (AID 543; active = well fitted curve in the direction sought with a large enough effect; an effect the other way counts as inactive or inconclusive; note: % is set by controls: 0 for no effect and ±100 for the full control effect; nearly all actives have a fitted effect of over 35% in size). The note with it: H-4-II-E rat hepatoma viability; series mostly up to 92.2 µM. Summed up: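 Cells seeded at 1500 per well and rested 5 hr; compounds added; 40 hr incubation at 37 °C; CellTiter-Glo added, 20 min at room temperature; luminescence read. Hill-equation fits gave AC50.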
Experiment [20] can be described thus: Cell Viability - SH-SY5Y (AID 544; active = well fitted curve in the direction sought with a large enough effect; an effect the other way counts as inactive or inconclusive;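 note: 0% = DMSO alone and -100% = 100 µM tamoxifen; nearly all actives have a fitted effect of over 55% in size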). The note with it: SH-SY5Y neuroblastoma cell viability; viability change, negative = cytotoxic: at 92.2 µM (top of the series). Summed up:
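Cells were plated at 1500 per well and allowed 5 hr at 37 °C. Compounds were added across a concentration range and incubated 40 hr at 37 °C. CellTiter-Glo was added for 20 min at room temperature before luminescence reading.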

“And” between values parts separate entries of the source, which are not always exact repeats. Equal entries are not always repeated. Unmarked numbers belong to inactive results. Inconclusive results are not listed. The source made the active and inactive calls. Unless noted, calls come from the whole dose curve; as a rule, active = well fitted curve in either direction with a large enough effect (not every such curve was filed as active); inconclusive = small, poorly fitted or top-dose-only effect, or another doubt; inactive = flat fitted curve, though single readings scatter.

These results are taken from PubChem BioAssay (NCATS).

Glucocorticoid receptor (Homo sapiens), sequence (P04150 whole entry, looked up, the tested form may be a part): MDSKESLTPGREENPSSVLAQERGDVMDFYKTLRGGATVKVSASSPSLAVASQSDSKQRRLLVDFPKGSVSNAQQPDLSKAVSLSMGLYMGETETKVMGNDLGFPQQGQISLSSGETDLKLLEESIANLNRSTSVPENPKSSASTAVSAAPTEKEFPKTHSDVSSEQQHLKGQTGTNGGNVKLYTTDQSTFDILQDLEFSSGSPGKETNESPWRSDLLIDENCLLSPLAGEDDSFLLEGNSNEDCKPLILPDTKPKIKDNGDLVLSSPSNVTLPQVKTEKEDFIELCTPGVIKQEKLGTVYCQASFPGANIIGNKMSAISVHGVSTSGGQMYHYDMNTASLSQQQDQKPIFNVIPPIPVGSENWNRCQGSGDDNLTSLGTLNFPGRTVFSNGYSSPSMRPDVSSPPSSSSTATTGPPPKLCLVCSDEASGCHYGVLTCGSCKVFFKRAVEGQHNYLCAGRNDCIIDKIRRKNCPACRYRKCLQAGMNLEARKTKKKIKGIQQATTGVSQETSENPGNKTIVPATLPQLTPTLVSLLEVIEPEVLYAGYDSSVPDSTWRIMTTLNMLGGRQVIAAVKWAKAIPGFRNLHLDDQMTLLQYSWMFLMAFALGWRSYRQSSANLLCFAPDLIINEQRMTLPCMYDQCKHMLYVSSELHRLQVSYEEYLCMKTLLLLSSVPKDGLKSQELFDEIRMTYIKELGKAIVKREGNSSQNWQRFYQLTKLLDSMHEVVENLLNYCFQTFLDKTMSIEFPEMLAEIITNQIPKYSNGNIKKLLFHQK
Cytochrome P450 1A2 (Homo sapiens), sequence (P05177 whole entry, looked up): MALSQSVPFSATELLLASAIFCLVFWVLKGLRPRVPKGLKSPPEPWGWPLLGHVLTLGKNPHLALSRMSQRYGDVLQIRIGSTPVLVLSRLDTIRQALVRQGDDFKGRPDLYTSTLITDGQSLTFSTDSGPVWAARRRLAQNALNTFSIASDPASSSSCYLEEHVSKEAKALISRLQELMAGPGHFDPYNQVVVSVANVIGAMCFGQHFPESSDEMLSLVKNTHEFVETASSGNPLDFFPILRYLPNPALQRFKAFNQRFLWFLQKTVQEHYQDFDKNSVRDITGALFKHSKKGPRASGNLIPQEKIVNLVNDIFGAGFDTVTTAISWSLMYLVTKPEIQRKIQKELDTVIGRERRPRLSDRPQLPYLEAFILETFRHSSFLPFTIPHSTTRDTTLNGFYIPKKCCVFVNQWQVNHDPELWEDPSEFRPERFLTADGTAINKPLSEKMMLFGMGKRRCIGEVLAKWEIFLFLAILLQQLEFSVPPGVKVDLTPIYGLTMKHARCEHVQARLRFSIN
Lysosomal acid glucosylceramidase (Homo sapiens), sequence (P04062 whole entry, looked up): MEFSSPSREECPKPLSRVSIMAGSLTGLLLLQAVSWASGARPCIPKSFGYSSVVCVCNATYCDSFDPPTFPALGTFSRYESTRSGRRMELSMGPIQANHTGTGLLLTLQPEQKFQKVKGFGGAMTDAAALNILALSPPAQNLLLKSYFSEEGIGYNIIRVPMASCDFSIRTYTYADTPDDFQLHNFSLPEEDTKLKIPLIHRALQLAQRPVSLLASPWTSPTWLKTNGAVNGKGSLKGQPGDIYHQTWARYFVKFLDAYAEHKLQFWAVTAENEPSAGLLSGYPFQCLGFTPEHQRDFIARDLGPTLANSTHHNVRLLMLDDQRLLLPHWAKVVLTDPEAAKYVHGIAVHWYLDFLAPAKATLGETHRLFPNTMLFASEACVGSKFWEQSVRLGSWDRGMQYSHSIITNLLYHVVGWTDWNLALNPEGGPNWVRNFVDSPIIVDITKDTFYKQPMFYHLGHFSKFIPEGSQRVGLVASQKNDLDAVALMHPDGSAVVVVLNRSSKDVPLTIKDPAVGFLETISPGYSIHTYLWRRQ

In the case of `O=C1CCC(c2ccc(-n3ccnc3)cc2)=NN1`, the activity change, negative = inhibition is 14.9% in experiment [1] (at 38 µM (top of the series)) and 3.77% in experiment [3] (at 38 µM (top of the series)). Also, the Potency is 158 nM (active) in experiment [2], over 46 µM in experiment [5] and over 46 µM in experiment [6]. Also, in experiment [4] (at 38 µM (top of the series)), the activity, negative = inhibition is 9.57%. Moreover, the molecule was called inactive in [7].

As to `CCOc1ccc(Cc2nccc3cc(OCC)c(OCC)cc23)cc1OCC`, the figures for the activity change, negative = inhibition in [1] (at 17.2 µM (top of the series)) and in experiment [3] (at 17.2 µM (top of the series)) were -1.91% and -11.6%, respectively. In addition, the Potency in experiment [2] is 10000 nM (active); in experiment [5], over 20.6 µM. Further, in [4] (at 17.2 µM (top of the series)), the activity, negative = inhibition is -1.62%. In addition, the outcome in [7] was inactive.

Turning to `CN(C)CC/C=C1\c2ccccc2Sc2ccc(Cl)cc21`, the Potency was over 11.4 µM in experiment [8]; 1.58 µM (active) and 3.98 µM (active) in experiment [2]; > 20.6 µM and > 46 µM in experiment [5]. Besides, the activity change, negative = inhibition in experiment [1] (at 7.69 µM (top of the series)) was 20.4%. Further, the activity, negative = inhibition in experiment [4] (at 7.69 µM (top of the series)) was -3.4%; in experiment [4] (at 17.2 µM (top of the series)), -6.29%. For the same molecule, the molecule was classed as inactive in experiment [7].

With `CC(C)COC(=O)OCN1C(=O)CN(CCN2CC(=O)N(COC(=O)OCC(C)C)C(=O)C2)CC1=O`, the figures for the activity change, negative = inhibition in experiment [1] (at 38 µM (top of the series)) and in experiment [3] (at 38 µM (top of the series)) were 5.55% and 7.64%, respectively. In addition, the Potency entry in experiment [2] was “inactive”. The activity, negative = inhibition in experiment [4] (at 38 µM (top of the series)) was -1.3%. For the same molecule, the Potency in experiment [5] was over 46 µM. The outcome in experiment [7] was inactive.

On to `Cc1ccnc(NS(=O)(=O)c2ccc(N)cc2)n1`, for which the activity change, negative = inhibition in experiment [1] (at 17.2 µM (top of the series)) is 17.4%; in [3] (at 17.2 µM (top of the series)) it was 0.552%. Also, the Potency entry in experiment [2] is “inactive”. In addition, the activity, negative = inhibition in experiment [4] (at 17.2 µM (top of the series)) is -12.6%. Besides, in experiment [5], the Potency is over 20.6 µM. Besides, the molecule was called inactive in [7].

For `CC(C)(C)CC(C)(C)c1ccc(OCCOCC[N+](C)(C)Cc2ccccc2)cc1`, the Potency was 26.8 µM (active) in experiment [9] and 5.01 µM (active) in experiment [10]. Also, the activity change, negative = cytotoxicity in experiment [11] is -129% (active); in experiment [12], -90% (active).

`Oc1c(Cl)cc(Cl)cc1Sc1cc(Cl)cc(Cl)c1O`: the Potency in experiment [9] was 47.8 µM (active); in experiment [13], 36.2 µM (active); in experiment [10], 31.6 µM (active).

On to `CC(=O)O[C@]1(C(C)=O)CC[C@H]2[C@@H]3C[C@H](C)C4=CC(=O)CC[C@]4(C)[C@H]3CC[C@@]21C`, for which the Potency in experiment [14] and in [15] was over 92 µM in each case. The activity change, negative = cytotoxicity in experiment [11] was -134% (active).

`CC(O)C(=O)O` (stereo not drawn): the Potency in experiment [16], in experiment [9], in experiment [13], in experiment [17], in experiment [14] and in experiment [15] was over 92 µM each time. The molecule was classed as inactive in [7]. Further, the Potency result in experiment [10], in [11], in [18], in experiment [19] and in experiment [20] was “inactive” throughout. For the same molecule, the activity change, negative = cytotoxicity in experiment [12] is -2.48%.

For the molecule `COc1ccc(CCN2CCC(Nc3nc4ccccc4n3Cc3ccc(F)cc3)CC2)cc1`, the activity change, negative = inhibition in experiment [1] (at 17.2 µM (top of the series)) was -6.26% and 6.64%. In experiment [4] (at 17.2 µM (top of the series)), the activity, negative = inhibition is -11% and -15.4%. Moreover, the Potency in [5] and in experiment [6] was over 20.6 µM throughout. The molecule was classed as inactive in experiment [7].

Regarding `CCCCCCC[N+](CC)(CC)CCCCc1ccc(Cl)cc1`, in [4] (at 17.2 µM (top of the series)), the activity, negative = inhibition was -5.02%. Also, the Potency in [5] is over 20.6 µM. Moreover, the molecule was called inactive in experiment [7].
